Test results published in PubChem BioAssay (Tox21).
Inconclusive results are not listed. Calls of active or inactive are those of the source. Unless noted, calls come from the whole dose curve; as a rule, active = well fitted curve in the direction sought with a large enough effect in the repeat runs; inconclusive = weak or mixed curves; inactive = no such curve, though single readings can be large; an effect the other way counts as inactive or inconclusive.

Experiments:
[1] = qHTS assay to identify small molecule antagonists of the sonic hedgehog signaling (Shh) pathway (AID 1259369; calls by dose curve; note: nearly all actives have a fitted effect of over 45% in size)
Outline: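 Luminescence readout: firefly Luc under Gli1 response element in 3T3Gli1-Luc cells (NIH/3T3 clone). Antagonist mode, stimulation by conditioned medium; compound exposure 24hr at 37 C, 5% CO2.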

[2] = qHTS assay to identify small molecule agonists of the androgen receptor (AR) signaling pathway in the presence of an antagonist - cell viability counter screen (AID 1259379);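 note: MDA-kb2 human breast cancer cells carrying an MMTV luciferase reporter; series mostly up to about 92 µM; nearly all actives have a fitted effect of over 25% in size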
Outline: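 Viability counter screen: CellTiter-Fluor fluorescence, measured in the same wells as the luciferase read-out. MDA-kb2 cells, 3,000/well, with nilutamide at 3.0uM final and compounds at 15 concentrations, 16 hr at 37C, 0% CO2.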

[3] = qHTS assay to identify small molecule agonists of the estrogen receptor beta (ER-beta) signaling pathway - cell viability counter screen (AID 1259380); note: nearly all actives have a fitted effect of over 30% in size
Outline: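 Luminescence read-out (CellTiter-Glo, 30 min, room temp) taken in the same wells as the beta-lactamase reporter assay; ER-beta-UAS-bla HEK293T cells exposed to DMSO-dissolved compounds for 16 hr at 37C in 2% charcoal-stripped FBS medium.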

[4] = qHTS assay to identify small molecule antagonists of the estrogen receptor beta (ER-beta) signaling pathway - cell viability counter screen (AID 1259382);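 note: HEK293T cells carrying ER-beta-UAS-bla reporter stimulated with estradiol; series mostly up to about 92 µM; nearly all actives have a fitted effect of over 55% in size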
Outline: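 Luminescent ATP read-out (CellTiter-Glo, 30 min, RT) taken in the same wells as the bla reporter assay. HEK293T ER-beta-UAS-bla cells in 2% charcoal-stripped FBS were exposed to compounds with 1nM E2 for 16 hr at 37C.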

[5] = molecular target: Estrogen receptor (Homo sapiens) (UniProt P03372); assay: qHTS assay to identify small molecule agonists of the estrogen receptor alpha (ER-alpha) signaling pathway in the presence of an antagonist (AID 1259383; calls by dose curve; note: nearly all actives have a fitted effect of over 15% in size; note: potency is the fitted concentration of half-maximal effect; for activation: top concentration of the series differs between compounds)
Outline: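 Luciferase luminescence (ONE-Glo, 30min at room temperature) measured in VM7Luc4E2 cells after 22hr compound exposure at 15 concentrations, with 10.0nM ICI-182,780 final present; cells express endogenous ER-alpha and carry four EREs upstream of luciferase.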

[6] = qHTS assay to identify small molecule agonists or antagonists of the thyroid stimulating hormone receptor (TSHR) signaling pathway - wild type cell line counter screen (AID 1259384; calls by dose curve)
Outline: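 Counter screen in untransfected Hek293: compounds (15-point titration, triplicate) plus phosphodiesterase inhibitor Ro20-1724 added after 18 h plating; 30 min RT. Intracellular cAMP via competitive d2/cryptate immunoassay, 1 h incubation.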

[7] = molecular target: Thyrotropin receptor (Homo sapiens) (UniProt P16473); assay: qHTS assay to identify small molecule antagonists of the thyroid stimulating hormone receptor (TSHR) signaling pathway (AID 1259385; calls by dose curve; note: nearly all actives have a fitted effect of over 20% in size)
Outline: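 Antagonist mode: compound-treated TSHR-expressing HEK293 cells were stimulated with 1.5 ng/mL TSH (final) in presence of Ro20-1724 for 30 min at RT. HTRF cAMP detection after 1 h; each compound tested at 15 concentrations, triplicate.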

[8] = qHTS assay to identify small molecule agonists of the estrogen receptor alpha (ER-alpha) signaling pathway in the presence of an antagonist - cell viability counter screen (AID 1259386);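 note: series mostly up to about 92 µM; cells exposed to compounds for 22 h at 37 °C before the viability read; nearly all actives have a fitted effect of over 30% in size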
Outline: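 Read-out: CellTiter-Fluor fluorescence after 1hr reagent incubation, measured in the same wells as the luciferase readout. VM7Luc4E2 cells were exposed to 15 compound concentrations with 10.0nM ICI-182,780 for 22hr at 37C.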

[9] = molecular target: Progesterone receptor (Homo sapiens) (UniProt P06401); assay: qHTS assay to identify small molecule agonists of the progesterone receptor (PR) signaling pathway (AID 1346784; calls by dose curve; note: nearly all actives have a fitted effect of over 30% in size; note: potency is the fitted concentration of half-maximal effect)
Outline: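 Using charcoal-stripped serum (2%) to limit endogenous steroids, PR-UAS-bla HEK 293T cells received compounds for 16 hr at 37C after 6 hr plating; beta-lactamase FRET fluorescence was recorded following 2 hr substrate loading at room temperature.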

[10] = molecular target: Progesterone receptor (Homo sapiens) (UniProt P06401); assay: qHTS assay to identify small molecule antagonists of the progesterone receptor (PR) signaling pathway (AID 1346795; active = well fitted inhibition curve with a large enough effect in the signal ratio in the repeat runs, not every such curve was filed as active; the % refers to the signal ratio; note: potency is the fitted concentration of half-maximal effect)
Outline: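 Inhibition of R5020-induced (1 nM final) beta-lactamase reporter signal in PR-UAS-bla HEK293T cells was scored by FRET fluorescence after overnight (16 hr) compound treatment.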

[11] = qHTS assay to identify small molecule antagonists of the progesterone receptor (PR) signaling pathway - cell viability counter screen (AID 1346798); note: series mostly up to about 92 µM; nearly all actives have a fitted effect of over 50% in size
Outline: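 ATP content as viability readout: CellTiter-Glo luminescence, 30 min room temperature, in PR-UAS-bla HEK293T cells after 16 hr compound/R5020 treatment at 37C and 5% CO2.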

[12] = qHTS assay to identify small molecule agonists of the progesterone receptor (PR) signaling pathway - cell viability counter screen (AID 1346799; calls by dose curve; note: nearly all actives have a fitted effect of over 45% in size)
Outline: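 Cytotoxicity in PR-bla HEK293T cells: 16 h compound, 37C; CellTiter-Glo added post-FRET read; luminescence after 30 min RT.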

[13] = qHTS assay to identify small molecule antagonists of the TGF-beta/Smad signaling pathway - cell viability counter screen (AID 1346824); note: nearly all actives have a fitted effect of over 50% in size
Outline: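 Cytotoxicity counter-screen run in the same wells as the beta-lactamase Smad reporter read: CellTiter-Glo luminescence after 30 min at room temperature. HEK 293T SBE-bla cells had 5 hr compound exposure at 37 C with TGF-beta1 (0.25 ng/mL stock).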

[14] = qHTS assay to identify small molecule agonists of the TGF-beta/Smad signaling pathway - cell viability counter screen (AID 1346829); note: top concentration of the series differs between compounds; nearly all actives have a fitted effect of over 45% in size
Outline: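 Luminescence from CellTiter-Glo, read after a 30 min room-temperature incubation, gives cell viability of SBE-bla HEK 293T cells treated 5 hr with compounds at 37 C.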

[15] = qHTS assay to identify small molecule agonists of the TGF-beta/Smad signaling pathway (AID 1346859; active = well fitted activation curve with a large enough effect in the signal ratio in the repeat runs, not every such curve was filed as active; the % refers to the signal ratio; note: series mostly up to about 77 µM)
Outline: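 Stable Smad binding element-beta-lactamase HEK 293T cells; 5 hr compound exposure at 37 C under 5% CO2; 2 hr room-temperature substrate step; fluorescence excited at 405 nm, collected at 460 nm and 530 nm.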

[16] = molecular target: Thyrotropin-releasing hormone receptor (Homo sapiens) (UniProt P34981); assay: qHTS assay to identify small molecule antagonists of the thyrotropin-releasing hormone receptor (TRHR) signaling pathway (AID 1346877; active = well fitted inhibition curve with a large enough effect in the repeat runs, not every such curve was filed as active; note: series mostly up to about 51 µM)
Outline: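 HEK293/TRHR cells, 18 h, 37 °C; Ca2+ dye 2 h; cpd 5 min RT; TRH 1 nM final; fluorescence read 3 min, 1 s intervals; 15 concs, triplicate.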

[17] = molecular target: Thyrotropin-releasing hormone receptor (Homo sapiens) (UniProt P34981); assay: qHTS assay to identify small molecule agonists of the thyrotropin-releasing hormone receptor (TRHR) signaling pathway (AID 1346891; calls by dose curve;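 note: HEK293 cells expressing TRHR with calcium dye readout; series mostly up to about 58 µM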)
Outline: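 In 1536-format, 1500 TRHR-Hek293 cells per well grew 18 h, took up calcium dye for 2 h at 37 °C, received compound, and were read kinetically; 15-point titrations, triplicates.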

[18] = molecular target: Estrogen receptor beta (Homo sapiens) (UniProt Q92731); assay: qHTS assay to identify small molecule agonists of the estrogen receptor beta (ER-beta) signaling pathway (AID 1259377; active = well fitted activation curve with a large enough effect in the signal ratio in the repeat runs, not every such curve was filed as active; the % refers to the signal ratio)
Outline: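 In HEK293T cells bearing a UAS-beta-lactamase reporter under ER-beta control, DMSO-delivered compounds were incubated for 16 hr at 37C. Activity was detected as fluorescence 2 hours after LiveBLAzer B/G FRET substrate addition.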

[19] = molecular target: Estrogen receptor beta (Homo sapiens) (UniProt Q92731); assay: qHTS assay to identify small molecule antagonists of the estrogen receptor beta (ER-beta) signaling pathway (AID 1259378; active = well fitted inhibition curve with a large enough effect in the signal ratio in the repeat runs, not every such curve was filed as active; the % refers to the signal ratio)
Outline: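 Antagonist mode: compounds added to beta-lactamase reporter HEK293T ER-beta-UAS cells stimulated with E2 (1nM final), 16 hr at 37C. LiveBLAzer B/G FRET substrate, 2 hours room temperature, fluorescence read-out.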

Measured: Potency

Sequence of Estrogen receptor beta (Homo sapiens) (Q92731 whole entry, looked up): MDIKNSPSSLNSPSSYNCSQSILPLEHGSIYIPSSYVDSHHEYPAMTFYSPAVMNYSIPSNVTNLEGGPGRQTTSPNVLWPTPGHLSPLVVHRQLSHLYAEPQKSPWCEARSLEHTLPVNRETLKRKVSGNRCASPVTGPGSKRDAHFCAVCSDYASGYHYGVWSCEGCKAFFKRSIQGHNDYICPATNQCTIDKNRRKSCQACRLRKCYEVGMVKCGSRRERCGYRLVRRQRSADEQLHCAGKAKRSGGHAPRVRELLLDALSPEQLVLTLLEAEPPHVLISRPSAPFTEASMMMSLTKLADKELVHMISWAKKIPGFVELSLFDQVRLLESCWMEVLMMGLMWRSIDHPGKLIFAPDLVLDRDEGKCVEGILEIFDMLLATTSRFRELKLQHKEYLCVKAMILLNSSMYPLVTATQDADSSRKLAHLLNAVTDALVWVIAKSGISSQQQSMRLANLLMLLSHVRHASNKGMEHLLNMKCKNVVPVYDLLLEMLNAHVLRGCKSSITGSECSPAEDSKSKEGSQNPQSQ
Sequence of Estrogen receptor (Homo sapiens) (P03372 whole entry, looked up): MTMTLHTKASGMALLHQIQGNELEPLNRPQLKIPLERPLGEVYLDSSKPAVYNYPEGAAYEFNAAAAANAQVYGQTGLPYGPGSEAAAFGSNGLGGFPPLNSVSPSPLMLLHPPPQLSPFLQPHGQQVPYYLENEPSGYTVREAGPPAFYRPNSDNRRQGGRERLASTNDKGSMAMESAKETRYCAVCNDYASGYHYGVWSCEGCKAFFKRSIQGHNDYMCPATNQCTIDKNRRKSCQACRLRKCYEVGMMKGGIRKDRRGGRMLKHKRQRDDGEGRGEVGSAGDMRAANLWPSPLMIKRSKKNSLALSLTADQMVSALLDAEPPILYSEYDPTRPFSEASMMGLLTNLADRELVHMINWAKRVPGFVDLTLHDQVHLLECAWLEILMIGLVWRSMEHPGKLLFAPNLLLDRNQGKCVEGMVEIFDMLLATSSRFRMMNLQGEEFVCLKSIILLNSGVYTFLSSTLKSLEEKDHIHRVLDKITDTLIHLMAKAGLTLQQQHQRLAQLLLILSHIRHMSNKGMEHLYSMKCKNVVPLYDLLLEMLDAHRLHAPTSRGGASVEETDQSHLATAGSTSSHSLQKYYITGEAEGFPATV
Sequence of Progesterone receptor (Homo sapiens) (P06401 whole entry, looked up): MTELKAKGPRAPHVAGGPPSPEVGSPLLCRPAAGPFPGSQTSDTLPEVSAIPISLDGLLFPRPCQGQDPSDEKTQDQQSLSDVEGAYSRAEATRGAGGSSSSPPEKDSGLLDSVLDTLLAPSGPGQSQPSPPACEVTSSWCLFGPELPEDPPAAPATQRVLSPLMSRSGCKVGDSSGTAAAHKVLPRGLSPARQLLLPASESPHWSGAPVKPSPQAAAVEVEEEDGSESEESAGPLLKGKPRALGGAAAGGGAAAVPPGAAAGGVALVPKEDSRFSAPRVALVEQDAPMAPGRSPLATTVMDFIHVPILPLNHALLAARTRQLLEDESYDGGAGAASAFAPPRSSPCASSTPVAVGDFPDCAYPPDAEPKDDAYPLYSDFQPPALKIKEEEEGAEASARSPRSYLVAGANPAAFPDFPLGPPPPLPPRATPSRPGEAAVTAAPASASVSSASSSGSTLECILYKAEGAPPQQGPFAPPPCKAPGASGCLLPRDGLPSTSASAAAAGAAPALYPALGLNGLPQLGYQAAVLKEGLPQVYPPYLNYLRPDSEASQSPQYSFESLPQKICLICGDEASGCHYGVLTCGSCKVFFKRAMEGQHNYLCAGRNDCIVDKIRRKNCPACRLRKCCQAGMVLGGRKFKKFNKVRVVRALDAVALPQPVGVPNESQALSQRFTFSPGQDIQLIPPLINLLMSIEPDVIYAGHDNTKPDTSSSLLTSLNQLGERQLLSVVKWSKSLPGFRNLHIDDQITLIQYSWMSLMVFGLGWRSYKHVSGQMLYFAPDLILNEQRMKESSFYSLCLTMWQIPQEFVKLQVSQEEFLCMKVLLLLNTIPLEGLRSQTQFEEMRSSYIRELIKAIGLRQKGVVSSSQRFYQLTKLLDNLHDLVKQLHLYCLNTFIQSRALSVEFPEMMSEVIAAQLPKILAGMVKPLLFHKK
Sequence of Thyrotropin receptor (Homo sapiens) (P16473 whole entry, looked up): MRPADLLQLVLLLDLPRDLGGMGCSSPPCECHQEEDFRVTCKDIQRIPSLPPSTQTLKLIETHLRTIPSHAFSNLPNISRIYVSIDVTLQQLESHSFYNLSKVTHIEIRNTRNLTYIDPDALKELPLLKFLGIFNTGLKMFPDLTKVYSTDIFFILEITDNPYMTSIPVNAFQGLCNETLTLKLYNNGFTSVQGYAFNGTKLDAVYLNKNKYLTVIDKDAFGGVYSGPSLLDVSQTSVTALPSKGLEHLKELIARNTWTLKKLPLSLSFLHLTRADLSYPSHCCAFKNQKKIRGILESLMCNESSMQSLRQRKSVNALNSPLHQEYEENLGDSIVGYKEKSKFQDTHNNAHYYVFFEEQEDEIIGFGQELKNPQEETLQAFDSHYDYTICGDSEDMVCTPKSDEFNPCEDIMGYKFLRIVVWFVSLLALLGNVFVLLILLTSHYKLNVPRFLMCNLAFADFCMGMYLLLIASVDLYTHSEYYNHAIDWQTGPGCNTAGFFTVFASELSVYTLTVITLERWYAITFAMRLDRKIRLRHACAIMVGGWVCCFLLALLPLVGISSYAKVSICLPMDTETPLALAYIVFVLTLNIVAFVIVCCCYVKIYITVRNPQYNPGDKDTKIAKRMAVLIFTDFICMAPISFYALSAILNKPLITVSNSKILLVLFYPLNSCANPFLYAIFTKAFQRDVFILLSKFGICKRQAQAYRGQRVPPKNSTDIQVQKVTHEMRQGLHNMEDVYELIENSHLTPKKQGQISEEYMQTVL
Sequence of Thyrotropin-releasing hormone receptor (Homo sapiens) (P34981 whole entry, looked up): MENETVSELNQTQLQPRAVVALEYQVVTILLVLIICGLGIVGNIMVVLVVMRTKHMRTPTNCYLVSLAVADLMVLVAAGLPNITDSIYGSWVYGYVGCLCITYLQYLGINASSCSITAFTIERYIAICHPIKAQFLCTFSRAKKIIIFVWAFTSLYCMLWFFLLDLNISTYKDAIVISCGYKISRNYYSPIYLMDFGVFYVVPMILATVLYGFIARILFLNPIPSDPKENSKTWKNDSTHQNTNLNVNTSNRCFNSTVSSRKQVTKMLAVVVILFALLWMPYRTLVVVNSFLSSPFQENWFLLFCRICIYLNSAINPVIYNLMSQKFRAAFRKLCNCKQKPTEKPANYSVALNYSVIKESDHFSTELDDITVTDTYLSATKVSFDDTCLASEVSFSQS

CCCN1CCC[C@@H]2Cc3nc(N)ncc3C[C@H]21
not listed: [18] | [19]
inactive: all other assays above

CC(Cl)(Cl)Cl
not listed: [5] | [13] | [18] | [19]
inactive: all other assays above

O=C(O)C(Br)(Br)Br
not listed: [7] | [18] | [19]
inactive: all other assays above

O=[N+]([O-])CCO
not listed: [6] | [7] | [13] | [18] | [19]
inactive: all other assays above

O=C(Cl)c1ccccc1
not listed: [18] | [19]
inactive: all other assays above

CON(C)C(=O)Nc1ccc(Br)cc1
not listed: [5] | [12] | [18] | [19]
inactive: all other assays above

c1ccc2c(c1)CCNC2
not listed: [1] | [5] | [8] | [10] | [11]
inactive: all other assays above

COC1=CC(=O)O[C@@H](/C=C/c2ccccc2)C1
inactive: [18] | [2] | [4] | [6] | [8] | [9] | [11] | [12] | [14]

CC#Cc1cc(C)nc(Nc2ccccc2)n1
active: [10] 24.3 µM
not listed: [1] | [3] | [11] | [12] | [19]
inactive: all other assays above

C[C@]12C=CC(=O)C=C1CC[C@@H]1[C@@H]2CC[C@@]2(C)[C@H]1CC[C@]2(C)O
active: [5] 2.98 µM | [9] 3.35 µM
not listed: [1] | [3] | [8] | [11] | [12] | [18] | [19]
inactive: all other assays above

C#CCOC(=O)/C=C(C)/C=C/CC(C)CCCC(C)C (stereo not given)
not listed: [4] | [8] | [13] | [18] | [19]
inactive: all other assays above

COC(=O)c1ccccc1CS(=O)(=O)NC(=O)Nc1nc(OC)cc(OC)n1
not listed: [1] | [7] | [9]
inactive: all other assays above

Cc1ccc(-c2nc3ccc(C)cn3c2CC(=O)N(C)C)cc1
not listed: [3] | [8] | [11] | [18] | [19]
inactive: all other assays above

NNC(N)=O
not listed: [1]
inactive: all other assays above
